Measured values: PubChem BioAssay (EPA / NIEHS)
“And” between values parts separate entries of the source, which are not always exact repeats. Identical values can stand only once. The source made the active and inactive calls. How the source made its calls: active means hit-call score of the fitted dose curve at least 0.9, where 1 is the maximum; inactive means score below 0.9.

Test: ATG_EGR_CIS: Attagene CIS-FACTORIAL HepG2 Assay for human Early Growth Response 1 (EGR1) (AID 2282938)
Conditions: HepG2 Attagene CIS-FACTORIAL EGR reporter mRNA; actives raise or lower the signal
Protocol: ATG_CIS is a cell-based, multiplexed-readout assay that uses HepG2, a human liver cell line, with measurements taken at 24 hours after chemical dosing in a 24-well plate.ATG_EGR_CIS is one of 52 assay component(s) measured or calculated from the ATG_CIS assay. It is designed to make measurements of mRNA induction, a form of inducible reporter, as detected with fluorescence intensity signals by Reverse transcription polymerase chain reaction (RT-PCR) and Capillary electrophoresis technology.Data from the assay component ATG_EGR_CIS was analyzed into 1 assay endpoint. This assay endpoint, ATG_EGR_CIS, was analyzed with bidirectional fitting relative to DMSO as the negative control and baseline of activity. Using a type of inducible reporter, measures of mRNA for gain or loss-of-signal activity can be used to understand the reporter gene at the transcription factor-level as they relate to the gene EGR1. Furthermore, this assay endpoint can be referred to as a primary readout, because this assay has produced multiple assay endpoints where this one serves a reporter gene function. To generalize the intended target to other relatable targets, this assay endpoint is annotated to the dna binding intended target family, where the subfamily is zinc finger.
Human liver HepG2 cells are transiently transfected with multiple reporter transcription units (MRTUs) in 6-well plates using FuGene 6 reagent (Roche; 3 ml FuGene/1 mg DNA). The MRTU constructs are regulated by a cis-regulating element (promoter). […] A major difference between the CIS and TRANS system is that in CIS activities of endogenous TFs are measured, whereas the TRANS assay evaluates changes in activities of exogenous, chimeric NR-Gal4 proteins. […] At the end of 24 hour incubation, total RNA was isolated using TriZol reagent (Invitrogen). The isolated RNA is then reverse-transcribed using oligo(dT) primer and Mo-MLV reverse transcriptase (Invitrogen) with DNAse I (Ambion) treatment for 30 min. The one-tenth of the produced cDNA was amplified by PCR using Taq DNA polymerase (Invitrogen) and two reporter sequence-specific primers. The PCR products were fluorescently labeled by primer extension with 6-arboxyfluorescein (6-FAM) 5'-labeled reporter sequence-specific primer (2 min at 95 C, 20 s at 68 C and 10 min at 72 C) and these products were digested with 5U of HpaI (New England Biolabs) for 2h at 37 C. The fragments were purified using Qiaquick PCR columns (Qiagen), analyzed on an ABI 3130xL genetic analyzer (Applied Biosystems) with peak positions identified by using a set of X-rhodamine (ROX)-labeled MapMarker1000 molecular weight standards (BioVentures). The raw capillary electrophoresis data was processed using Attagraph software (Attagene).

AC50, active:
C/C=C/C(=O)C1=C(C)CCCC1(C)C 55.4 µM, N=C(N)c1ccc(OCCCCCOc2ccc(C(=N)N)cc2)cc1 87.5 µM, CN(C)c1ccc(C(=C2C=CC(=[N+](C)C)C=C2)c2ccccc2)cc1 1.46 µM and 1.85 µM, CCC(=O)C=Cc1ccc(OC)cc1 100 µM, O=C(Nc1ccc(Cl)c(Cl)c1)c1cc(Cl)cc(Cl)c1O 8.8 µM

outcome, inactive:
CCOC(OCC)C(=O)c1ccccc1, Nc1cc(Cl)c(-c2cc(Cl)c(N)cc2Cl)cc1Cl, FC(F)(F)C(F)(F)C(F)(F)C(F)(F)I, CCCCC(CC)C(=O)O (stereo not given), CCCCCCCCCCCC, CCCCCCCC(OC)OC, Cc1cc(=O)oc2cc(O)ccc12, C=CCOCC(CO)(CO)CO, CC(C)C=O, O=C1Cc2ccccc2N1c1c(Cl)cccc1Cl, O=C(F)C(F)(F)C(F)(F)C(F)(F)C(F)F, CCOCCOCC, Cc1cc(C(C)(C)C)c(O)c(C(C)(C)C)c1, C=CC(C)(CCC=C(C)C)OC(C)=O (stereo not given), c1ccc2c(c1)CCC2, c1cc[nH]c1, CC1=CC(=O)c2ccccc2C1=O, CCC1CO1 (stereo not given), CCCCCCCCCCCCCCCC(=O)OC, CCOC=O, C=CC(=O)OCCC(F)(F)C(F)(F)C(F)(F)C(F)(F)C(F)(F)C(F)(F)F, C=CC(F)(F)C(F)(F)C(F)(F)C(F)(F)F, O=C(O)CCC(F)(F)C(F)(F)C(F)(F)C(F)(F)C(F)(F)F, CC(C)(C)c1ccc(CCC=O)cc1, CCC(=O)O, FC(OC(F)(F)C(F)(F)C(F)(F)F)C(F)(F)F (stereo not given), NCc1cccc(CN)c1, C[N+](C)(CCCNS(=O)(=O)CCC(F)(F)C(F)(F)C(F)(F)C(F)(F)C(F)(F)C(F)(F)F)CC(=O)[O-], CN(C)CCOC(c1ccccc1)c1ccccc1, CCC(C)c1nccnc1OC (stereo not given), Oc1cccc2c(O)cccc12, O=S(=O)(O)c1ccc2cc(O)ccc2c1, Oc1c(Cl)ccc(Cl)c1Cl, COc1cc([N+](=O)[O-])ccc1N, O=S(=O)(O)c1ccccc1
